“And” between values parts separate entries of the source, which are not always exact repeats. Equal values may be shown once. Some structures have more than one record in an assay (separate samples or runs), and their calls can disagree. The source made the active and inactive calls. How the source made its calls: active means hit-call score of the fitted dose curve at least 0.9, where 1 is the maximum; inactive means score below 0.9.
Assays:
[1] = read-out: Interleukin 17F (IL17F), IL17F (gene 112744); assay: BSK_BT_xIL17F: BioMAP Diversity Plus: BT Assay for Interleukin 17F (IL17F) Biomarker Activity (AID 2284243); settings: primary human B cells with PBMC
Method in brief: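 Human PBMC co-cultured with B cells, compound exposure 24 h; secreted IL-17F quantified by Luminex xMAP, referenced to DMSO control. PBMC viability measured in parallel by Alamar Blue reduction.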

[2] = read-out: Actin alpha 1 (ACTA1), ACTA1 (gene 58); assay: BSK_MyoF_ACTA1: BioMAP Diversity Plus: MyoF Assay for Actin alpha 1 (ACTA1) Biomarker Activity (AID 2284244); settings: primary human lung fibroblasts
Method in brief: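 Cells were exposed to chemical for 24 h before a-SMA levels were quantified by ELISA in human lung fibroblasts. Increases were fitted against DMSO as negative control; parallel SRB staining (0.1% after 10% TCA fixation, 560 nm) assessed cytotoxicity.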

[3] = read-out: Interleukin 2 (IL2), IL2 (gene 3558); assay: BSK_BT_xIL2: BioMAP Diversity Plus: BT Assay for Interleukin 2 (IL2) Biomarker Activity (AID 2284245); settings: primary human B cells with PBMC
Method in brief: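 The BT system combines human B cells with peripheral blood mononuclear cells. Twenty-four hours after chemical dosing, secreted IL-2 was measured with xMAP bead technology, and responses were analyzed as increases over DMSO controls.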

[4] = read-out: Basic fibroblast growth factor (bFGF), FGF2 (gene 2247); assay: BSK_MyoF_bFGF: BioMAP Diversity Plus: MyoF Assay for Basic fibroblast growth factor (bFGF) Biomarker Activity (AID 2284246); settings: primary human lung fibroblasts
Method in brief: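 Chemicals are added to human lung fibroblast cultures and incubated 24 h. bFGF is then measured by ELISA, while parallel cultures receive SRB staining for total protein as a cytotoxicity check. Data are fitted upward against DMSO.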

[5] = read-out: Collagen IV, COL4A1 (gene 1282); assay: BSK_MyoF_CollagenIV: BioMAP Diversity Plus: MyoF Assay for Collagen IV Biomarker Activity (AID 2284247); settings: primary human lung fibroblasts
Method in brief: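 Human lung fibroblast system, 24 h chemical exposure. Endpoint: Collagen IV by ELISA, upward fit vs DMSO.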

[6] = read-out: Monokine induced gamma interferon (MIG), CXCL9 (gene 4283); assay: BSK_KF3CT_MIG: BioMAP Diversity Plus: KF3CT Assay for Monokine induced gamma interferon (MIG) Biomarker Activity (AID 2284248); settings: primary human keratinocytes with fibroblasts
Method in brief: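 Human keratinocyte–foreskin fibroblast co-culture; MIG measured by ELISA 24 h after chemical dosing, fitted upward versus DMSO. Cytotoxicity was assessed in parallel cultures by SRB total-protein staining read at 560 nm.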

[7] = read-out: Vascular cell adhesion molecule 1 (VCAM1), VCAM1 (gene 7412); assay: BSK_BF4T_VCAM1: BioMAP Diversity Plus: BF4T Assay for Vascular cell adhesion molecule 1 (VCAM1) Biomarker Activity (AID 2284249); settings: primary human bronchial epithelial cells with fibroblasts
Method in brief: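 Cell-surface VCAM-1 quantified by ELISA after 24 h chemical exposure of human bronchial epithelial/dermal fibroblast co-cultures, with SRB staining in parallel wells for cytotoxicity; DMSO baseline, positive-direction fitting.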

[8] = read-out: Plasminogen activator inhibitor-1 (PAI1), SERPINE1 (gene 5054); assay: BSK_KF3CT_PAI1: BioMAP Diversity Plus: KF3CT Assay for Plasminogen activator inhibitor-1 (PAI1) Biomarker Activity (AID 2284252); settings: primary human keratinocytes with fibroblasts
Method in brief: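 Cells (human keratinocytes co-cultured with foreskin fibroblasts) are exposed to test chemical for 24 h. PAI-1 is then measured by ELISA and analysed for signal gain against DMSO.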

[9] = read-out: Monocyte Chemoattractant Protein-1 (MCP1), CCL2 (gene 6347); assay: BSK_IMphg_MCP1: BioMAP Diversity Plus: IMphg Assay for Monocyte Chemoattractant Protein-1 (MCP1) Biomarker Activity (AID 2284253); settings: primary human endothelial cells with macrophages
Method in brief: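 ELISA readout of MCP-1 at 24 hours in IMphg co-cultures of venular endothelial cells and macrophages, normalised to DMSO; parallel cultures stained with sulforhodamine B for overt cytotoxicity.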

[10] = read-out: Macrophage Inflammatory Protein-1 Alpha (MIP1a), CCL3 (gene 6348); assay: BSK_IMphg_MIP1a: BioMAP Diversity Plus: IMphg Assay for Macrophage Inflammatory Protein-1 Alpha (MIP1a) Biomarker Activity (AID 2284255); settings: primary human endothelial cells with macrophages
Method in brief: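 MIP-1a protein levels were quantified by ELISA after 24 h treatment of human endothelial cell–macrophage co-cultures, compared with DMSO. Parallel cultures were fixed with TCA and stained with 0.1% SRB to gauge overt cytotoxicity.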

[11] = read-out: CD69, CD69 (gene 969); assay: BSK_IMphg_CD69: BioMAP Diversity Plus: IMphg Assay for CD69 Biomarker Activity (AID 2284257); settings: primary human endothelial cells with macrophages
Method in brief: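 Readout is ELISA for CD69 in primary human venular endothelial cell/macrophage co-culture, taken at 24 h post-dosing. SRB staining of parallel cultures gauged overt cytotoxicity; signal increase versus DMSO defined activity.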

[12] = read-out: Eotaxin 3, CCL26 (gene 10344); assay: BSK_BF4T_Eotaxin3: BioMAP Diversity Plus: BF4T Assay for Eotaxin 3 Biomarker Activity (AID 2284258); settings: primary human bronchial epithelial cells with fibroblasts
Method in brief: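 ELISA measurement of Eotaxin-3 after 24 h chemical exposure in a bronchial epithelial/dermal fibroblast co-culture, with DMSO as baseline. Parallel SRB staining (0.1% SRB after 10% TCA fixation, 560 nm) flagged overt cytotoxicity.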

[13] = read-out: Monocyte Chemoattractant Protein-1 (MCP1), CCL2 (gene 6347); assay: BSK_BF4T_MCP1: BioMAP Diversity Plus: BF4T Assay for Monocyte Chemoattractant Protein-1 (MCP1) Biomarker Activity (AID 2284259); settings: primary human bronchial epithelial cells with fibroblasts
Method in brief: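 MCP-1 ELISA readout taken 24 h after dosing in the BF4T system (bronchial epithelial cells plus dermal fibroblasts). Parallel SRB total-protein staining flagged cytotoxicity; DMSO served as baseline, positive fitting direction.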

[14] = read-out: Intercellular Adhesion Molecule 1 (ICAM1), ICAM1 (gene 3383); assay: BSK_BF4T_ICAM1: BioMAP Diversity Plus: BF4T Assay for Intercellular Adhesion Molecule 1 (ICAM1) Biomarker Activity (AID 2284260); settings: primary human bronchial epithelial cells with fibroblasts
Method in brief: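 ICAM-1 levels measured by ELISA after 24 h chemical treatment of bronchial epithelial cell/dermal fibroblast co-cultures, read against DMSO baseline. Overt cytotoxicity checked in parallel cultures by sulforhodamine B staining.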

[15] = read-out: Interleukin-8 (IL8), CXCL8 (gene 3576); assay: BSK_MyoF_IL8: BioMAP Diversity Plus: MyoF Assay for Interleukin-8 (IL8) Biomarker Activity (AID 2284261); settings: primary human lung fibroblasts
Method in brief: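 Human lung fibroblast (MyoF system) cultures dosed for 24 h, then IL-8 measured by ELISA. Response taken relative to DMSO; parallel SRB total-protein staining for cytotoxicity.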

[16] = read-out: CD90, THY1 (gene 7070); assay: BSK_BF4T_CD90: BioMAP Diversity Plus: BF4T Assay for CD90 Biomarker Activity (AID 2284262); settings: primary human bronchial epithelial cells with fibroblasts
Method in brief: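 CD90 levels by ELISA after 24 h treatment of human bronchial epithelial cell/dermal fibroblast cultures, analysed versus DMSO. Overt cytotoxicity checked in parallel cultures by sulforhodamine B staining.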

[17] = read-out: Interleukin-8 (IL8), CXCL8 (gene 3576); assay: BSK_BF4T_IL8: BioMAP Diversity Plus: BF4T Assay for Interleukin-8 (IL8) Biomarker Activity (AID 2284263); settings: primary human bronchial epithelial cells with fibroblasts
Method in brief: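 Human bronchial epithelial cells with dermal fibroblasts co-culture; IL-8 measured by ELISA 24 hours after dosing, fitted vs DMSO. Cytotoxicity tracked in parallel cultures by SRB total-protein staining.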

[18] = read-out: Interleukin-1 alpha (IL1a), IL1A (gene 3552); assay: BSK_BF4T_IL1a: BioMAP Diversity Plus: BF4T Assay for Interleukin-1 alpha (IL1a) Biomarker Activity (AID 2284264); settings: primary human bronchial epithelial cells with fibroblasts
Method in brief: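 ELISA read-out of IL-1α from bronchial epithelial cell/dermal fibroblast co-cultures 24 h after compound addition. Increases scored against DMSO negative control. Cytotoxicity monitored by sulforhodamine B staining of parallel cultures.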

[19] = read-out: Decorin, DCN (gene 1634); assay: BSK_MyoF_Decorin: BioMAP Diversity Plus: MyoF Assay for Decorin Biomarker Activity (AID 2284265); settings: primary human lung fibroblasts
Method in brief: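 Human lung fibroblast cultures were dosed for 24 h, and decorin was then measured by ELISA. Parallel cultures were stained with sulforhodamine B for total protein as a cytotoxicity check. Gain of signal was fitted relative to DMSO.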

[20] = read-out: KRT18 (gene 3875); assay: BSK_BF4T_Keratin818: BioMAP Diversity Plus: BF4T Assay for Keratin 818 Biomarker Activity (AID 2284266); settings: primary human bronchial epithelial cells with fibroblasts
Method in brief: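 Keratin 8/18 levels quantified by ELISA after 24 h chemical treatment of bronchial epithelial cell/dermal fibroblast co-cultures, fitted in positive direction relative to DMSO. Parallel SRB staining tracks overt cytotoxicity.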

## C=C(F)C(=O)OC(C(F)(F)F)C(F)(F)F
[1]
  outcome: inactive
[2]
  outcome: inactive
[3]
  outcome: inactive
[4]
  outcome: inactive
[5]
  outcome: inactive
[6]
  outcome: inactive
[7]
  outcome: inactive
[8]
  outcome: inactive
[9]
  outcome: inactive
[10]
  outcome: inactive
[11]
  outcome: inactive
[12]
  outcome: inactive
[13]
  AC50: 47.3 µM (active)
  outcome: inactive
[14]
  outcome: inactive
[15]
  outcome: inactive
[16]
  outcome: inactive
[17]
  outcome: inactive
[18]
  outcome: inactive
[19]
  outcome: inactive
[20]
  outcome: inactive

## CCCCN(CCO)CCO
[6]
  outcome: inactive
[8]
  outcome: inactive

## CC1=CC(C)C(C=O)C(C)C1 (configuration not stated) (tested in a mixture with another compound)
[1]
  outcome: inactive
[2]
  outcome: inactive
[3]
  outcome: inactive
[4]
  outcome: inactive
[5]
  outcome: inactive
[15]
  outcome: inactive
[19]
  outcome: inactive

## OCC(F)(OC(F)(F)C(F)(OC(F)(F)C(F)(F)C(F)(F)F)C(F)(F)F)C(F)(F)F (configuration not stated)
[1]
  AC50: 5.47 µM (active) and 5.77 µM (active)
[2]
  AC50: 3.43 µM (active) and 4.31 µM (active)
[3]
  AC50: 4.97 µM (active)
  outcome: inactive
[4]
  outcome: inactive
[5]
  AC50: 3.9 µM (active)
  outcome: inactive
[6]
  AC50: 5.41 µM (active) and 3.33 µM (active)
[7]
  outcome: inactive
[8]
  AC50: 5 µM (active) and 4.79 µM (active)
[9]
  AC50: 4.65 µM (active)
  outcome: inactive
[10]
  outcome: inactive
[11]
  outcome: inactive
[12]
  outcome: inactive
[13]
  AC50: 4.19 µM (active)
  outcome: inactive
[14]
  outcome: inactive
[15]
  outcome: inactive
[16]
  outcome: inactive
[17]
  outcome: inactive
[18]
  outcome: inactive
[19]
  outcome: inactive
[20]
  outcome: inactive

## CCCCCCCCCCCCS
[1]
  outcome: inactive
[2]
  AC50: 18.6 µM (active)
[3]
  outcome: inactive
[4]
  AC50: 29 µM (active)
[5]
  outcome: inactive
[15]
  outcome: inactive
[19]
  AC50: 3.97 µM (active)

## CC(=O)OC(C)(C)C1CC=C(C)CC1 (configuration not stated)
[1]
  outcome: inactive
[2]
  outcome: inactive
[3]
  outcome: inactive
[4]
  outcome: inactive
[5]
  outcome: inactive
[15]
  outcome: inactive
[19]
  outcome: inactive

## CC(=O)CCC=C(C)CCC=C(C)C
[1]
  outcome: inactive
[2]
  outcome: inactive
[3]
  outcome: inactive
[4]
  outcome: inactive
[5]
  outcome: inactive
[15]
  outcome: inactive
[19]
  outcome: inactive

## CCCCCCCC1CCCC1=O (configuration not stated)
[1]
  outcome: inactive
[2]
  outcome: inactive
[3]
  outcome: inactive
[4]
  outcome: inactive
[5]
  outcome: inactive
[15]
  outcome: inactive
[19]
  outcome: inactive
